According to the emibetuzumab library of Makowski et al. (2022):
This is one part of the list. How many sequences the whole screen found active is unknown.

B1: VH:VL chains; a variant is named by its letters at X, in order (parent)
chain 1: QVQLVQSGAEVKKPGASVKVSCKASGYTFTDYXMHWVRQAPGQGLEWMGXVNPNXXXTTYNQKFEGRVTMTTDTSTSTAYMELRSLRSDDTAVYYCARXNXLDXWGQGTTVTVSS
chain 2: DIQMTQSPSSLSASVGDRVTITCSVSSSVSSIYLHWYQQKPGKAPKLLIYSTSNLASGVPSRFSGSGSGTDFTLTISSLQPEDFATYYCQVYSGYPLTFGGGTKVEIK

Variants of: B1
Test: yeast display scFab, FACS + sequencing
Conditions: with MET
In short: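 A heavy-chain CDR mutant scFab library on yeast was enriched magnetically with HGFR-Fc-coated Protein A beads for two rounds and then by FACS after labelling with 1 nM HGFR-Fc and anti-Myc in PBSB with 1% milk for 3 h at room temperature, gating the top 50% antigen-positive cells. Antigen binding was judged positive if a sequence turned up in both antigen-positive deep-sequencing samples and negative if it turned up only in the input.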

Row | Variant | antigen binding call
1 | VEEEGDGV | no binding
2 | YAGTGFWV | no binding
3 | DEGGTDAV | no binding
4 | FKGKGAVV | binds
5 | FREGSASV | no binding
6 | FREEGFSV | no binding
7 | FKGKGAAF | no binding
8 | FRGKGASV | binds
9 | YKGKGSAV | binds
10 | YKGRASAV | no binding
11 | FRGKGAAV | binds
12 | DATGGSGD | no binding
13 | FKATTVVD chain 1 S88F | no binding
14 | YKGGGSAV | binds
15 | DKGGGFAV | no binding
16 | FKGRGAAS | binds
17 | AKGKGAAV | no binding
18 | YRGKGSAV | binds
19 | FKGKGAAV | binds
20 | YEGGGSAV | no binding
21 | FRGKGSAV | binds
22 | VKGKGDAV | no binding
23 | DAGGADAV | no binding
24 | DEGGTDWY | no binding

Row | Variant | antigen binding call
25 | YKRRDAVY | no binding
26 | YTRGAAGY | no binding
27 | YKRGDAGY | binds
28 | YKRESAGY | binds
29 | YARETDVV | no binding
30 | DGARNAGV | no binding
31 | VTGTGSSA | no binding
32 | YRKGGAAS | binds
33 | FRKGGAGS | binds
34 | FRKRSFSS | no binding
35 | YRKGGAGS | binds
36 | YRKGGFSS | no binding
37 | YRRGSAVA | binds
38 | YRTEGAVA | binds
39 | YRRGAAAA | binds
40 | YETGAAAA | no binding
41 | YRRGGAAA | binds
42 | ARRGSDVA | no binding
43 | DREEGAVA | no binding
44 | YTRGADGA | no binding
45 | DETGGDWF | no binding
46 | VEEEGDWV | no binding
47 | VTGTGDWF | no binding
48 | YRRGGAVA | binds

Row | Variant | antigen binding call
49 | YTRGADWA | no binding
50 | YRRGAAWA | binds
51 | YRRGSAWA | binds
52 | YREKAAWA | no binding
53 | YRRGGAWA | binds
54 | DEGGDDAA | no binding
55 | VKGRADSA | no binding
56 | VEKTGVGA | no binding
57 | YRAESAAA | binds
58 | YRAGSAAA | binds
59 | YEAGTAVA | no binding
60 | DRAGDAAA | no binding
61 | YAAKTAAA | no binding
62 | YRAKGAAA | binds
63 | YRAGTAAA | binds
64 | VAEGGYAV | no binding
65 | VTAEDFGV | no binding
66 | AARADAVA | no binding
67 | DGGKNDLA | no binding
68 | VEGRGDVF | no binding
69 | VTGRGDVF | no binding
70 | YKGRGSWF | binds
71 | YGGRGSWV | no binding
72 | VKEKGSLF | binds

Row | Variant | antigen binding call
73 | VKEKGDSA | no binding
74 | YAGRGDWF | no binding
75 | DKGRGSSA | no binding
76 | VKEKGYLV | no binding
77 | VKGRGSVF | binds
78 | VKGRGSSF | binds
79 | VKGRGDSF | no binding
80 | VTTRADVV | no binding
81 | YTGGADAV | no binding
82 | VKGRGSLF | binds
83 | YKGRGALF | binds
84 | YKARSALF | binds
85 | YKGRGSLF | binds
86 | DGARGALF | no binding
87 | VKGRASGF | no binding
88 | DAGGADWA | no binding
89 | SARTDFWF chain 1 K19N | no binding
90 | ATKTAFVS chain 1 M34I | no binding
91 | SEAGDAVV | no binding
92 | VTTRADVY | no binding
93 | FRGESAGS | binds
94 | FKGEGAGV | no binding
95 | FRGESAGV | binds
96 | DAKENDVF | no binding

Row | Variant | antigen binding call
97 | VEGTSDLS | no binding
98 | YAKADSGA | no binding
99 | YTKRSSGA | no binding
100 | YRTGGSGA | binds
101 | YRRKGSGA | binds
102 | YRKGSSGA | binds
103 | FARKGSGA | no binding
104 | YTTGGDGA | no binding
105 | YRKGGSGA | binds
106 | YKTGGSGA | binds
107 | DATGGSGA | no binding
108 | VKTGGAGA | no binding
109 | DAGTGSWD | no binding
110 | YRGKASWD | binds
111 | YRGRDSWD | binds
112 | YRGRSSWD | binds
113 | VTTKSSSA | no binding
114 | ATATADWA | no binding
115 | DKRKGVAF | no binding
116 | VRAGDSSV | binds
117 | VEAGDSWV | no binding
118 | VRTEDDWV | no binding
119 | VRRKSSSV | binds
120 | VETEGSSV | no binding

Row | Variant | antigen binding call
121 | VRAEGSSV | binds
122 | VRAGDDGV | no binding
123 | VRTEDFGV | no binding
124 | VTGTASSV | no binding
125 | VRTEDSSV | binds
126 | VTEEGSSV | no binding
127 | VKGRASSV | no binding
128 | VETEGDGV | no binding
129 | ATGANAGD | no binding
130 | AETGASLS | no binding
131 | DTKAADWV | no binding
132 | DREGGVSD | no binding
133 | DRRRGALD | binds
134 | SGRGNALD | no binding
135 | DATGGALD | no binding
136 | SAREGALD | no binding
137 | SRRRGALD | binds
138 | VTATADWA | no binding
139 | VKGRADWD | no binding
140 | SEEEGAGD | no binding
141 | VAGTGDGV | no binding
142 | VRRKDFLA | no binding
143 | YRGKDALA | binds
144 | YAKRDALA | no binding

Row | Variant | antigen binding call
145 | YRAKDALA | binds
146 | YRRKDALA | binds
147 | DTTGSDWV | no binding
148 | VAGTGDVY | no binding
149 | VKGRSVGY | no binding
150 | YRGRGVGY | binds
151 | VRGRGVGY | binds
152 | YRGRDVGY | no binding
153 | VTGEDDWY | no binding
154 | DTKAADVA | no binding
155 | SEARSDGY | no binding
156 | SAGRGYGD | no binding
157 | YKGRGYGD | binds
158 | YKGRGFGD | binds
159 | YAGRGDAD | no binding
160 | YKGRGYAD | no binding
161 | YKGRGDGD | binds
162 | YKGRGDAD | binds
163 | YGGRGDAD | no binding
164 | YKGKGFGD | no binding
165 | YKGADFGD | no binding
166 | YEGGGDVA | no binding
167 | VGAEGVWS chain 1 G66S | no binding
168 | VEGGGDVD | no binding

Row | Variant | antigen binding call
169 | VAGAGDSV | no binding
170 | YKGRGVGD | binds
171 | VKTGGDGD | no binding
172 | YAGRGDLV | no binding
173 | YAGRGDLD | binds
174 | YAGRGDVD | no binding
175 | YAGRGVGD | no binding
176 | YKGKGDGD | binds
177 | VEEEDYSS | no binding
178 | FRARSAAA | binds
179 | FRKGGAAA | binds
180 | FRAGGAAA | binds
181 | FAAKTAAA | no binding
182 | YRGGSAGA | binds
183 | DRGRDAGA | no binding
184 | YRGRSAGA | binds
185 | VKTGGAWY | no binding
186 | VKGRGAWY | binds
187 | VKGRGFWY | no binding
188 | VKGRGSWY | binds
189 | VKGRADWY | no binding
190 | VAAAGAAV | no binding
191 | YKTRSSAD | binds
192 | DKTGDSAD | binds

Row | Variant | antigen binding call
193 | YKTRGSAD | binds
194 | DKKEDSAD | no binding
195 | DKEGGSAD | no binding
196 | YKTRGSLD | binds
197 | VKKESDSY | no binding
198 | YAREDDGA | no binding
199 | ARRGGSVD | no binding
200 | YRRGGSVD | binds
201 | YRRGTSVD | binds
202 | DATGGDWA | no binding
203 | YRRRGAGA | binds
204 | ARRRGSGA | no binding
205 | YARRGDGA | no binding
206 | YRRRGSGA | binds
207 | YRRRGFGA | binds
208 | YRRRGVGA | binds
209 | YARADDSA | no binding
210 | DTTGSSGV | no binding
211 | VEAGDDAA | no binding
